About 900 (1.7%) of roughly 53,000 compounds showed an effect of 50% or more. The sample as a whole holds a higher share of strong results than the screen did.
Test system: Mycobacterium tuberculosis
Test: Cornell - Phenotypic assay to identify agents that inhibit growth of Mycobacterium tuberculosis
Type: functional
Design: scale not given: direction of the effect not stated beside the values
Conditions: 10 mM as filed; unlikely as a test dose

Row | SMILES | Percent Effect
1 | Cc1ccc(CN2CCC3(CC2)NC(=O)CC3c2ccccc2)s1.O=C(O)C(F)(F)F (stereo not drawn) | 1.118%
2 | Cc1ccc(CN2CC[C@H]3C[C@H](c4nc(C5CC5)cs4)O[C@@H]3C2)o1 | 67.24%
3 | Cc1cc(C)cc(OCCN2CCn3c(C)nnc3C2)c1 | 12.04%
4 | O=C(Cc1noc2ccccc12)N1CCCC1c1noc(C2CC2)n1 (stereo not drawn) | 0.3643%
5 | Cc1cc(C)c(CNC(=O)NCC(O)c2ccccc2F)c(=O)[nH]1 (stereo not drawn) | -14.22%
6 | CN(C)c1nccc(C2CCN(C3CCCCC3O)CC2)n1 (stereo not drawn) | -26.39%
7 | CCCNC(=O)c1cc(-c2ccn(C(C)C)n2)n2ccccc12 | 54.8%
8 | CCC(=O)N1C[C@@H](C(=O)NC)[C@H](c2ccnc(N3CCCC3)n2)C1.Cl | 24.83%
9 | COCCN1CCC(CNC(=O)C2(c3ccc(Br)cc3)CCCC2)C1 (stereo not drawn) | 15.91%
10 | O=C(O)C(F)(F)F.O=C([C@H]1CC[C@@H]2[C@@H](CCN2C2CCOCC2)O1)N1CCOCC1 | 0.461%
11 | COCc1ncn(Cc2nc(-c3ccc(OC)cc3F)oc2C)n1 | -34.66%
12 | O=C(CN(CC(O)c1ccc(F)cc1)C1CC1)NC1CCOCC1 (stereo not drawn) | 2.353%
13 | Cc1cccc2c1CCN(c1cc(N3CCCC3CO)ncn1)C2 (stereo not drawn) | 67.12%
14 | O=C(O)C(F)(F)F.c1ccc(CN2CCC3(CC2)CC(Nc2nccs2)CO3)nc1 (stereo not drawn) | 10.27%
15 | O=C(Nc1ccccc1OC1CCOC1)c1ccon1 (stereo not drawn) | -36.9%
16 | Fc1cc(F)cc(CN2CCC(c3cc4ncccc4cn3)CC2)c1 | 48.17%
17 | Cn1cc(NC(=O)N2CCC(c3ccccc3)CC2)ccc1=O | 23.03%
18 | CCc1c(C)sc(NC(=O)CN2CCOCC2)c1C(=O)OC | 13.88%
19 | O=C(Cn1ccnc1)N1CCCC(OCc2cccnc2)C1 (stereo not drawn) | -41.24%
20 | O=C(c1ccc(O)c(Cl)c1)N1CCN(c2nccs2)CC1 | 19.4%
21 | Cc1onc(-c2ccncc2)c1C(=O)NC1CCCOC1 (stereo not drawn) | 52.15%
22 | O=C1NCCN1C(CNS(=O)(=O)C1CC1)Cc1cccc(F)c1 (stereo not drawn) | 21.82%
23 | CCC(CN1CCOCC1)n1cncc1-c1ccc2c(c1)CCCN2C.Cl (stereo not drawn) | 15.31%
24 | Cc1nn(C)cc1C(=O)N1CCC(C(=O)c2nc3ccccc3s2)CC1 | 26.37%
25 | Cc1nc(CCNC(=O)NC(C)c2ccc3c(c2)OCCO3)cs1 (stereo not drawn) | -7.5%
26 | COc1ccnc(N2CCc3ccc(OC(F)F)cc3C2)n1 | 105.8%

Row | SMILES | Percent Effect
27 | CC(SCC(=O)N(C)CC(=O)NC1CC1)c1cc(F)ccc1F (stereo not drawn) | -24.27%
28 | Cn1c(CN2CCN(CC3CCCO3)CC2)nc2ccccc21 (stereo not drawn) | 22.41%
29 | Cl.O=C(NCCn1nc(C2CCNC2)c2cccnc21)c1ccccn1 (stereo not drawn) | -9.907%
30 | CC(C)CN1C(=O)CC(N2CCN(c3ccc(F)cc3)CC2)C1=O (stereo not drawn) | 12.43%
31 | CCS(=O)(=O)Nc1cnn(Cc2cccc(F)c2)c1 | 14.06%
32 | CSc1nccc(-c2cccc(-c3ccn(CC4COCCO4)n3)c2)n1 (stereo not drawn) | 71.9%
33 | Cc1cc(C(=O)N2C[C@@H]3OCCN(CCN4CCCC4)[C@@H]3C2)c(C)o1.O=C(O)C(F)(F)F | -34.44%
34 | COC(=O)Cn1c(=O)nc2n1C(=O)N(c1ccc(F)cc1)C2 | 8.177%
35 | CCn1cc2c(n1)CN(Cc1sccc1C)CC2COCC1CC1.O=C(O)C(F)(F)F (stereo not drawn) | 57.43%
36 | Cc1nn(C)c(C)c1S(=O)(=O)NCCn1ccc(-c2cccs2)n1 | -2.587%
37 | Cc1nn(CC(C)C)c(N(C)C)c1CNCCCNS(C)(=O)=O | 49.77%
38 | Cc1nn2c(=O)/c(=C\c3cccs3)sc2nc1=O | 10.56%
39 | O=C(c1nnn(-c2ccc(C(F)(F)F)cc2)n1)N1CC(O)C1 | 30.38%
40 | CC(C)CN1C(=O)C2(CCN(Cc3nccs3)C2)c2ccccc21.O=C(O)C(F)(F)F (stereo not drawn) | 25.63%
41 | COc1cccc(OC2CN(C(=O)c3sccc3C)C2)c1 | 55.64%
42 | CCOCC(=O)Nc1nccn1Cc1ccccc1Cl | 48.83%
43 | CS(=O)(=O)NC[C@]12COC[C@H]1CN(C(=O)C1CC=CC1)C2 | -4.911%
44 | O=S(=O)(NCCNc1ccc(-n2cccc2)nn1)c1ccccc1 | 105.3%
45 | CC(Cc1ccco1)NS(=O)(=O)N1CCCCC1 (stereo not drawn) | 35.85%
46 | c1cc(-c2nc3c(c(NCCc4c[nH]cn4)n2)CCNCC3)ccn1 | -23.76%
47 | CC(C)NC(=O)C1(Cc2ccccc2-c2cncnc2)CCCNC1 (stereo not drawn) | -1.5%
48 | Cc1noc(C)c1CN1CCC(c2nnc(Cn3cccn3)n2C)CC1 | 16.69%
49 | COCCN1CCC(CNC(=O)c2ccnc(-n3ccnc3)c2)CC1 | -23.45%
50 | COC(=O)c1cc(C(=O)N2CCc3ccc(F)cc3C2C)ccn1 (stereo not drawn) | 5.538%
51 | O=C(c1cc(Cn2ccc3ccccc32)[nH]n1)N1CCC[C@H]1CO | 36.89%
52 | CCN(C)C(=O)c1cc(-c2cn(C(C)C)cn2)n2ccccc12 | -58.24%

Row | SMILES | Percent Effect
53 | CCOC(C)c1nc(Cn2cc(C)cn2)cs1 (stereo not drawn) | 25.14%
54 | CCN1CCN(c2ccc(NC(C)c3nc(C(C)C)no3)c(C)c2)CC1 (stereo not drawn) | 73.38%
55 | CN(C)CC1(O)CCN(C(=O)Cc2ccc3c(c2)CCCC3)C1 (stereo not drawn) | 27.93%
56 | COC1CCN(C(=O)CC(C)(C)C)CC(=O)N(C)c2ccccc21 (stereo not drawn) | 2.903%
57 | COc1ccccc1CNc1ncc(-c2cc(C)no2)c(C(C)C)n1 | 6.538%
58 | CCOc1ccccc1C(=O)NCCc1ccoc1 | 23.58%
59 | O=S(=O)(NC1CCCCC12OCCO2)c1cc(F)cc(F)c1 (stereo not drawn) | 56.69%
60 | COc1ccccc1C1CC(=O)Nc2c1c(=O)[nH]n2C(C)C (stereo not drawn) | 7.683%
61 | N#Cc1ccc(C(=O)O)nc1/C=C/c1cccc(Br)c1 | 10.67%
62 | CCN1CC(COC(=O)c2ccccc2Cl)CC1=O (stereo not drawn) | 9.93%
63 | CC(C)c1nc(-c2cc(C(=O)NCCCO)c3ccccn23)cs1 | 21.42%
64 | Cc1ncc2c(n1)C1(CCN(C(=O)C(C)C)CC1)OCC2.Cl | 54.97%
65 | Cc1ccc(C)n1-c1ccc(C(=O)NCCNc2ncccn2)cc1 | 76.43%
66 | COc1ccccc1CCN(C)C(C)c1nc(-c2cccnc2)no1 (stereo not drawn) | -40.91%
67 | O=S(=O)(NCCNc1cc(-n2cccn2)ncn1)c1cccs1 | -21.67%
68 | COc1cccc(-c2cccc(-c3ccn(CC4COCCO4)n3)c2)n1 (stereo not drawn) | -2.003%
69 | CC(C)COCCC(=O)Nc1ccc2oc(=O)n(CCN(C)C)c2c1 | -58.21%
70 | CC(Cn1cc(Cl)cn1)C(=O)Nc1ccc(CN2CCCCCC2)cc1 (stereo not drawn) | -18.96%
71 | COCCCNC(=O)N1CCN(C(=O)c2nsc3ccccc23)CC1 | 12.5%
72 | Cc1cc(NCc2cccc(C#N)c2)ccc1C(=O)N(C)C | 22.32%
73 | Cc1cnc(NC(=O)c2csc(NC3CCCC3)n2)s1 | 99.29%
74 | CC(C)O[C@@H]1CC[C@H]2[C@H]1OCCN2C(=O)c1nn(C)c2ccccc12 | 4.286%
75 | COCc1nc2cc(NCc3ccc(CO)o3)ccc2o1 | 97.16%
76 | CCCn1ncc(-c2ccnc(NC3CCSC3)n2)c1C (stereo not drawn) | -4.809%
77 | CCOc1ncccc1CNCc1c(C(C)C)nn(C)c1N(C)C | -29.31%
78 | COc1cc(C(=O)NS(=O)(=O)c2ccc(C#N)cc2)ccc1C | -19.49%

Row | SMILES | Percent Effect
79 | Cc1cccc(NC(=O)N2CCC3(CCC(C(=O)N(C)C)O3)CC2)c1 (stereo not drawn) | -3.897%
80 | O=C(c1cccc2ccnn12)N1CCCC1Cn1cccn1 (stereo not drawn) | 2.312%
81 | Cc1nn2c(N3CCC(O)C3)cc(-c3ccccc3)nc2c1C (stereo not drawn) | 16.78%
82 | CC1CCCN(C(=O)c2ccc(-c3ccco3)o2)C1 (stereo not drawn) | 79.8%
83 | CCc1cnc(CN(C)C2CCN(CC3CCN(C(C)=O)CC3)C2)o1 (stereo not drawn) | 6.622%
84 | CCn1cc2c(n1)C(COC)CN(Cc1ccccn1)C2 (stereo not drawn) | 96.31%
85 | Cc1cc(C2CCCCN2C(=O)c2ccsc2)nc2nccn12 (stereo not drawn) | -13.93%
86 | COC1(CNC(=O)c2ccoc2)CCSC1 (stereo not drawn) | -5.057%
87 | Cc1ccc(N2CCCN(C(=O)c3n[nH]c4c3CCC4)CC2)nn1 | 19.39%
88 | CC(C)CN1Cc2c(C(=O)N(C)C)ncn2-c2ccccc2S1(=O)=O | -10.19%
89 | COCC1CCN(C(=O)c2cn(Cc3ccccc3F)nn2)CC1 | 25.9%
90 | O=C(c1ccncc1)N1CCc2[nH]nc(Nc3ccccc3)c2C1 | -24.78%
91 | CCNC(=O)c1cc2n(n1)CCCO2 | -8.867%
92 | COCCN(C)C(C(=O)O)c1ccc2ccccc2c1 (stereo not drawn) | -16.36%
93 | COc1ccccc1C(=O)N1CC(=O)N(CC(C)C)CC(O)C1 (stereo not drawn) | 11.6%
94 | Cc1cc(C)nc(N2CCc3ccc(OC(F)F)cc3C2)n1 | 108.4%
95 | c1coc(CNCC2Cn3nncc3CO2)c1 (stereo not drawn) | -14.67%
96 | COCCn1ccc2c(C(=O)O)cccc21 | 17.17%
97 | CC(C)c1nc(-c2cc(C(=O)O)c3ccccn23)cs1 | 89.3%
98 | COc1cc(C(=O)NS(=O)(=O)c2cc(Cl)sc2Cl)ccc1OC(F)F | 83.5%
99 | COc1ccccc1N1CCC(CNCc2cccc(C#N)c2)C1 (stereo not drawn) | 33.02%
100 | O=C(O)C(F)(F)F.O=C(O)C(F)(F)F.c1cncc(-c2ccc3c(c2)CCC32CCN(Cc3nccs3)CC2)c1 | 61.89%
101 | COc1ccc(-n2cc(CNC(=O)c3ccc[nH]3)nn2)cc1 | 1.2%
102 | CC(c1nccs1)N(C)S(=O)(=O)NCc1ccccc1 (stereo not drawn) | -14.93%
103 | Cc1cnn(CC2CN(c3ncnc4ccccc34)CCO2)c1 (stereo not drawn) | 29.19%

From ChEMBL document CHEMBL3988442, “University of Dundee, Small-Polar-MMV Screening Library” (2021)
